The results in this text go back to PubChem BioAssay (NCI).

Where “and” joins values, the source holds several entries; their conditions need not be identical. Equal entries are not always repeated. About 83,000 compounds went through this panel and 20% of them were active in at least one assay; those are over-represented in the sample as a whole.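 Values shown are percent growth following 48 h exposure of cells in 96-well plates to a single concentration of compound; below 10 was considered active.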 Calls of active or inactive are those of the source.

The test system of one test is T-47D breast. The experiment in a line: NCI-60 one-dose screen, 48 h (100 = growth as untreated, 0 = no growth, -100 = all killed). The conditions noted are these: 10 µM unless noted.
`CCOC(=O)C1C(C=C(C)C)C1(C)C` (stereo not given): the growth is 115% (inactive). On to `O=C/C=C/c1ccco1`, for which the growth was 107% (inactive). In the case of `Cn1cc(-c2csc(-c3cn(CCCCN4CCOCC4)c4ccc(F)cc34)n2)c2cccnc21`, the growth is 76.9% (inactive).

`CC(=O)Nc1nc2c(s1)C1=CC[C@H]3[C@@H]4CC[C@H](OC(C)=O)[C@@]4(C)CC[C@@H]3[C@@]1(C)CC2`: the growth was 74.3% (inactive).

For `C[C@]12CC[C@H](O)C[C@@H]1CC[C@@H]1[C@@H]2CC[C@]2(C)OC(=O)CC[C@@H]12`, the growth was 63.6% (inactive). On to `C[C@]12CCc3sc(Nc4ccc(O)cc4)nc3C1=CC[C@@H]1[C@@H]2CC[C@]2(C)C(=O)CC[C@@H]12`, for which the growth was 10.6% (inactive).

`O=C(O)C(Br)CBr` (stereo not given): the growth is 89.6% (inactive).

As to `Cc1cc[c-]cc1.Fc1c[c-]c(-c2ccccn2)c(F)c1.N#CCC[PH+](CCC#N)c1ccccc1.[Pt+2]`, the growth is 29.1% (inactive). In the case of `O=P(O)(Nc1ccccc1)Nc1ccccc1`, the growth was 97% (inactive). For the molecule `Cc1cc(N(CCCl)CCCl)ccc1C=Nc1ccc(-c2csc(-c3ccccc3)n2)cc1`, the growth is 57.8% (inactive). As for `Oc1ccccc1C=NCCN=Cc1ccccc1O`, the growth is 103% (inactive). `COC12CC3(C)C(C4=CC(=O)OC4)CCC3(O)C3CCC4=CC(=O)CCC4(CO1)C32` (stereo not given): the growth is 116% (inactive). On the same count and under the same terms, the result for `CC12CCC3C(CCC4CC(O)CCC43C)C1CCC2=O` (stereo not given) reads 113% (inactive); that for `COc1cc(-c2ccc(N)c(OC)c2)ccc1N`, 96.4% (inactive); that for `COc1ccn(C)c(=O)c1C#N`, 81.6% (inactive). The same measure, in the same setting: the figure for `CCCCCCCCCCCCCCCC[N+](C)(C)Cc1ccccc1` is 7% (active) and -12% (active); for `Cc1nc2ccccc2c(=O)n1-c1ccccc1F` it is 79.1% (inactive).

Turning to `C[C@]12CC[C@H]3[C@@H](C[C@@H]4SC(Nc5ccccc5)=N[C@@]45C/C(=N/O)CC[C@]35C)[C@@H]1CCC2=O`, the growth was 64.4% (inactive). For `N#CCN(CC#N)[N+](=O)[O-]`, the growth was 92.2% (inactive). The same measure, in the same setting: the figure for `O=C(O)c1ccccc1N(CCO)CCCl` is 87.6% (inactive); for `O=[N+]([O-])c1cc(Cl)c(Cl)cc1Cl` it is 107% (inactive) and 108% (inactive); for `CN1[C@@H](CC(=O)c2ccccc2)CCC[C@H]1CC(=O)c1ccccc1` it is 103% (inactive). With `O=Cc1cn(Cc2ccccc2)c2ccccc12`, the growth was 41.4% (inactive).

`OCCN=Cc1c[nH]c2ccccc12`: the growth is 94.5% (inactive). With `C=CC[PH+](c1ccccc1)c1ccccc1.C=CC[PH+](c1ccccc1)c1ccccc1.[Pt+2].[S-]c1nc2ccccc2[nH]1.[S-]c1nc2ccccc2[nH]1`, the growth is -6.06% (active). Take `O=NN1CCCCC1`: the growth was 102% (inactive). On the same count and under the same terms, the figure for `COC(=O)C1=CCCN(C)C1` is 101% (inactive) and 113% (inactive); for `CC[C@H](C)[C@H](NC(=O)[C@H]1CCCCN1C)C(=O)N(C)[C@H](C[C@@H](OC(C)=O)c1cccc(C(=O)N[C@@H](Cc2ccccc2)C[C@H](C)C(=O)OC)n1)C(C)C` it is 63.6% (inactive); for `CC1(C)CN=C(NN=C(/C=C/c2ccc(C(F)(F)F)cc2)/C=C/c2ccc(C(F)(F)F)cc2)NC1` it is -86.1% (active). For `Cc1ccc(P(=O)(O)O)cc1`, the growth is 98.8% (inactive).

Regarding `Nc1ccc2c(c1)Cc1cc(N)ccc1-2`, the growth was 67.3% (inactive).

In the case of `N#CCCc1ccccc1`, the growth was 112% (inactive). As to `CNC(=O)O/N=C(\SC)C(=O)N(C)C`, the growth was 97.1% (inactive). As to `CCC1(CCSC#N)C(=O)NC(=O)NC1=O`, the growth was 78.4% (inactive).

With `Oc1ccccc1C=NCCN=Cc1ccccc1O.[Fe]`, the growth was 97.7% (inactive). Regarding `CCCCCCCCCCCCCCCC[N+](C)(C)C`, the growth was 4.4% (active) and -13.9% (active). In the case of `C[N+]1(C)CCCC1c1cccnc1` (stereo not given), the growth was 96.5% (inactive).

Another test has as its system BT-549 breast. The description is as above. The settings on record: 10 µM unless noted.
Regarding `O=C/C=C/c1ccco1`, the growth is 104% (inactive). In the case of `Cn1cc(-c2csc(-c3cn(CCCCN4CCOCC4)c4ccc(F)cc34)n2)c2cccnc21`, the growth was 65.3% (inactive). `C[C@]12CC[C@H](O)C[C@@H]1CC[C@@H]1[C@@H]2CC[C@]2(C)OC(=O)CC[C@@H]12`: the growth is 88.2% (inactive).

As for `C[C@]12CCc3sc(Nc4ccc(O)cc4)nc3C1=CC[C@@H]1[C@@H]2CC[C@]2(C)C(=O)CC[C@@H]12`, the growth is 45.6% (inactive).

For the molecule `O=C(O)C(Br)CBr` (stereo not given), the growth was 100% (inactive).

In the case of `Cc1cc[c-]cc1.Fc1c[c-]c(-c2ccccn2)c(F)c1.N#CCC[PH+](CCC#N)c1ccccc1.[Pt+2]`, the growth was 55.7% (inactive). In the case of `O=P(O)(Nc1ccccc1)Nc1ccccc1`, the growth is 100% (inactive). Regarding `Oc1ccccc1C=NCCN=Cc1ccccc1O`, the growth is 106% (inactive). In the case of `COc1cc(-c2ccc(N)c(OC)c2)ccc1N`, the growth is 95.6% (inactive). As for `CCCCCCCCCCCCCCCC[N+](C)(C)Cc1ccccc1`, the growth was -0.798% (active) and -75.1% (active). On the same count and under the same terms, the figure for `Cc1nc2ccccc2c(=O)n1-c1ccccc1F` is 105% (inactive). Take `C[C@]12CC[C@H]3[C@@H](C[C@@H]4SC(Nc5ccccc5)=N[C@@]45C/C(=N/O)CC[C@]35C)[C@@H]1CCC2=O`: the growth was 35.6% (inactive).

Turning to `O=C(O)c1ccccc1N(CCO)CCCl`, the growth is 95.9% (inactive). Regarding `O=Cc1cn(Cc2ccccc2)c2ccccc12`, the growth was 95.1% (inactive). Consider `O=NN1CCCCC1`, for which the growth was 104% (inactive). Regarding `Cc1ccc(P(=O)(O)O)cc1`, the growth was 122% (inactive).

For the molecule `N#CCCc1ccccc1`, the growth was 106% (inactive). As for `CNC(=O)O/N=C(\SC)C(=O)N(C)C`, the growth is 101% (inactive).
